About 83,000 compounds went through this panel and 20% of them were active in at least one assay; those are over-represented in the sample as a whole.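 Growth was measured after 48 h exposure to one concentration of compound in 96-well plates. Values under 10 count as active.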 Unmarked numbers belong to inactive results. Active and inactive are the calls of the source.

This experiment relates to NCI-H322M lung. Put plainly: NCI-60 one-dose screen, 48 h (100 = growth as untreated, 0 = no growth, -100 = all killed). Conditions: 10 µM unless noted. How it is done:
Growth inhibition of the NCI-H322M human Non-Small Cell Lung tumor cell line is measured as a screen for anti-cancer activity. Cells are grown in 96 well plates and exposed to the test compound for 48 hours. Compounds are tested at a single concentration, which is 10^-5 M for most compounds. The reported endpoint is percent growth (GI% or GIPRCNT), where numbers from 0 - 100% represent growth inhibition, and numbers from -100% - 0 represent cell death. For example, a value of 40 represents 60% growth inhibition. A value of 0 means no net growth occurred over the course of the experiment. A value of -40 indicates 40% of cells at the beginning of the experiment died by the end of the experiment. A value of -100 means all cells are dead at the end of the experiment.
NCI-60 Human Tumor Cell Lines Screen was performed using the standard one-dose NCI protocol, which is described in more detail at https://dtp.cancer.gov/discovery_development/nci-60/default.htm.
Compounds with GIPRCNT values below 10 were considered active. Activity score was based on GIPRCNT using the following formula: […]
Score is 0 for GIPRCNT values of 100 or above, 50 for GIPRCNT values of 0, and 100 for GIPRCNT values of -100.
For `CCC/C(=N\NC(N)=O)C(OC)OC`, the growth was 109%.

As to `O=c1nc(Nc2nc3ccccc3s2)[nH]c(=O)c2ccccc12`, the growth was 105%.

Regarding `COc1ccc(C2=Nc3c/c(=C\c4c(O)[nH]c5cc(Cl)ccc45)ccc3=N2)cc1`, the growth is 91.2%.

In the case of `CCOC(=O)c1ccc2c(c1)c1c(C)c3ccncc3c(C)c1n2C`, the growth is 18.1%.

For the molecule `Cc1ccc(-c2cc(C(=O)N3N=C(c4ccc(N)cc4)CC3c3ccc(Cl)cc3)c3ccccc3n2)cc1` (stereo not given), the growth was 48.3%.

Consider `O=C1/C(=C/c2ccc(C(F)(F)F)cc2)COc2ccc(O)cc21`, for which the growth was 95.2%.

As to `COc1cc2c(cc1O)[C@@]1(C)[C@H](c3ccccc3Br)OC(=O)N1CC2`, the growth was 116%.

As to `COc1ccc(C2CC(c3ccc4c(c3)OCO4)=Nc3c(N)ncnc3N2)cc1` (stereo not given), the growth was 95.4%.

For the molecule `Cn1cc(-c2nonc2-c2c[nH]c3ccccc23)c2ccccc21`, the growth is 33.9%.

In the case of `CCC(C)Nc1ccc(NC(C)CC)cc1` (stereo not given), the growth was 86.4%.

`O=C(N/N=C/c1ccc(Cl)cc1Cl)c1ccc2nc(-c3ccc(Cl)cc3)[nH]c2c1`: the growth is 27.7%.

As to `CC(CN)[C@@H]1CC[C@]2(CO)CC[C@]3(C)[C@H](CC[C@@H]4[C@@]5(C)CCC(N)C(C)(C)[C@@H]5CC[C@]43C)[C@@H]12` (stereo not given in full), the growth is 48.8%.

As to `CC(C)CSc1oc(-c2ccccc2)nc1S(=O)(=O)c1ccccc1`, the growth was 99%.

`Cc1[nH]c(/C=C/C(=O)c2ccc(C(F)(F)F)c(F)c2)c(C)c1C(=O)NCC(C)C`: the growth is 101%.

As for `CCc1cccc(Sc2cc(C(=O)N3Cc4ccc(OCCN(C)C)cc4C3)ccc2O)c1`, the growth is 62.9%.

For `C/C(=C(/c1ccc(Cl)cc1)c1ccc(OCCCN(C)C)cc1)c1ccc(Cl)cc1`, the growth is 85.9%.

Regarding `O=C(/C=C/c1cccc(Cl)c1)c1cccc(OCCCCOc2cccc(C(=O)/C=C/c3cccc(Cl)c3)c2)c1`, the growth is 92.2%.

On to `O=C(CCCCCCCCC(=O)N/N=C\c1cc(Cl)ccc1O)N/N=C\c1cc(Cl)ccc1O`, for which the growth was 41.1%.

As for `Cc1cccc(NC(=O)CSc2nc3ccc([N+](=O)[O-])cc3[nH]2)c1`, the growth is 97.2%.

Turning to `C=C1C(=O)O[C@H]2[C@H]1CC/C(COC(=O)c1cc3cc(F)ccc3[nH]1)=C\CC[C@@]1(C)O[C@@H]21`, the growth was -35.7% (active).

In the case of `CCOC(=O)C/C(=N\Nc1cc(=O)[nH]c2ccc(Cl)cc12)C(=O)OCC`, the growth was 91.3%.

Regarding `CCOC(=O)c1c(C)nc2c(c1N)CC(=O)N2Cc1cc(OC)c(OC)c(OC)c1`, the growth was 81.3%.

For `CCN1CCN(CC(=O)Nc2nc3ccc(NCc4ccc(Br)cc4)cc3s2)CC1`, the growth was 84.9%.

In the case of `N#Cc1nc2c(S(=O)(=O)c3ccccc3)c(N)n(Cc3cccnc3)c2nc1C#N`, the growth was 91.7%.

For `CCCn1c(=S)sc2c1nc(C)n1c(Nc3ccccc3)nnc21`, the growth is 83.9%.

Regarding `COc1cc2cc(Oc3ccc(NC(=O)Nc4ccccc4)cc3)c(C)nc2cc1OCCN1CCCCC1`, the growth was 114%.

As to `Oc1c(Cl)cc(Cl)c2ccc(Cn3cc(-c4cccc(C(F)(F)F)c4)nn3)nc12`, the growth was 102%.

For the molecule `COc1cc2ncnc(Nc3ccc(F)c(Cl)c3)c2cc1OCC(=O)N1CCN(c2ccc(F)cc2)CC1`, the growth is 36.5%.

Regarding `CCOC(=O)c1c(-c2ccc(Cl)cc2)c(C#N)c2c(C#N)c(N)nn2c1N`, the growth is 83.4%.

For `N#Cc1c(-c2ccccc2)c(C#N)c2c(C#N)c(N)nn2c1N`, the growth was 83.5%.

In the case of `COc1ccc(C/C(C)=C(\c2ccc(O)cc2)c2ccc(OCCN3CCCC3)cc2)cc1`, the growth was 99.2%.

On to `COc1ccc2c(O)c(/C=C3\N=Nc4ccccc43)oc2c1C[C@H]1CCNC[C@H]1F`, for which the growth was 73.4%.

Take `O=C(Cn1nnc([N+](=O)[O-])n1)c1ccccc1`: the growth was 101%.

Consider `N#CCC1=NC(c2cccs2)=Nc2ccccc2S1`, for which the growth was 101%.

`C=CC1(C)C(O[Si](C)(C)C(C)(C)C)CC2C3OC(=O)NC31c1cccc3c1[C@H](C(=O)N3C)C2(C)C` (stereo not given in full): the growth is 78.3%.

In the case of `N=C(N)SCc1cccc2c(CSC(=N)N)cccc12`, the growth is 90.7%.

In the case of `C=C1C(=O)O[C@H]2[C@H]1CC/C(Cn1cc(-c3cc(C(F)(F)F)cc(C(F)(F)F)c3)nn1)=C\CC[C@@]1(C)O[C@@H]21`, the growth is -24.4% (active).

Consider `O=C(CN1C(=O)/C(=C/c2ccco2)SC1=S)NCCc1c[nH]c2ccc(F)cc12`, for which the growth is 102%.

For the molecule `Cc1cc(C)c(-c2c(O)c(Br)c(-c3c(C)cc(C)c(Br)c3C)c(O)c2Br)c(C)c1Br`, the growth was 38.1%.

Turning to `O=P(O)(O)OCC1OC(n2cnc3c(NCc4ccccc4)ncnc32)C(O)C1O` (stereo not given), the growth is 33.6%.

The values are drawn from PubChem BioAssay (NCI).
